Drawing on PubChem BioAssay AID372 (MTDP, 2006), this text covers inhibition for 28 molecules.

SMILES strings stand for the structures. In all, about 100,000 compounds went through this assay and about 770 (0.77%) were called active. The entries come from a sample that favours actives as a whole. Unmarked numbers belong to inactive results. Rule as the data show it: active = inhibition above about 50%; inactive = the rest.

This assay deals with Gag-Pol polyprotein (Human immunodeficiency virus type 1 group M subtype B (isolate HXB2)) (UniProt P04585). As to the kind of experiment: RNase H inhibition, HIV 1 Gag Pol polyprotein, FRET biochemical assay, screening (AID 372). The settings on record: HIV-1 RT RNase H, FRET RNA/DNA substrate fluorescence; at 10 µM; stronger effect = higher value.
The term inhibition denotes the change of the read-out against control, counted positive when it falls. On to `COc1ccc(CCN2C(=O)/C(=C\c3cccc4ccccc34)SC2=S)cc1OC`, for which the inhibition is 9%.

`COc1ccc2ccccc2c1/C=C1/C(=O)NC(=O)N(Cc2ccco2)C1=O`: the inhibition was 50% (active).

`O=C(Nc1ccc2oc(-c3cccc(Cl)c3)nc2c1)c1cccc(F)c1`: the inhibition was 50% (active).

`O=C(/C=C/c1ccco1)Nc1cccc(-c2nc3ccccc3o2)c1`: the inhibition is 10%.

`CCN1C(=O)/C(=C\c2cccc(O)c2)SC1=S`: the inhibition was 28%.

`O=C(CSc1nc2ccccc2[nH]1)Nc1cc(Cl)ccc1Cl`: the inhibition was 4%.

Consider `Cc1ccc(OC(=O)Cn2c(=O)sc3cccc(Cl)c32)cc1C`, for which the inhibition is 12%.

With `c1ccc(CNc2nc(-c3ccccc3)[n+](-c3ccccc3)s2)cc1`, the inhibition is 52% (active).

In the case of `Clc1cccc(C=Nc2ccc(-c3ccc(N=Cc4cccc(Cl)c4Cl)cc3)cc2)c1Cl`, the inhibition is 17%.

For the molecule `CC(=O)N(C)c1ccc(NC(=O)/C=C/c2ccccc2)cc1`, the inhibition is 9%.

For the molecule `O=C(O)COc1ccc(N2C(=O)C=CC2=O)cc1`, the inhibition was 35%.

On to `COc1cc(C(=O)Nc2ccc(NC(=O)c3ccccc3)cc2)cc(OC)c1OC`, for which the inhibition is 10%.

Take `Cc1ccc(S(=O)(=O)/N=C2\C=CC(=O)C(Br)=C2)cc1`: the inhibition was 20%.

As for `N#C/C(=C/c1ccc(O)cc1)C(=O)Nc1ccc(O)cc1`, the inhibition was 8%.

`N#C/C(=C\c1cccc(Br)c1)c1nc(-c2cccc([N+](=O)[O-])c2)cs1`: the inhibition was 22%.

As for `CCOc1ccc(C(=O)Nc2cccc(-c3nc4cc(C)c(C)cc4o3)c2)cc1[N+](=O)[O-]`, the inhibition was 11%.

As for `CCOc1ccc2ccc(OCC)c(/C=C3/C(=O)NC(=O)N(Cc4ccco4)C3=O)c2c1`, the inhibition is 26%.

`CC(=O)N1c2ccccc2NC2=C(C(=O)CC(c3ccccc3)C2)C1c1cccnc1` (stereo not drawn): the inhibition is 7%.

As for `Cc1ccc(C(=O)N2N=C(c3ccc(Cl)cc3)CC2(O)C(F)(F)F)o1` (stereo not drawn), the inhibition is 20%.

Consider `O=C1/C(=C/c2ccc(-c3ccc(Cl)cc3C(=O)O)o2)Sc2ccccc21`, for which the inhibition was 21%.

For the molecule `Clc1ccccc1-c1nc(-c2cccnc2)no1`, the inhibition was 20%.

As to `COc1ccc(OCCOC(=O)Nc2ccc(Cl)c(Cl)c2)cc1`, the inhibition was 34%.

Consider `Cc1ccc(NC(=S)NC(=O)c2ccccc2Cl)cc1C`, for which the inhibition was 11%.

Take `CCC(Oc1ccccc1)C(=O)Nc1cc(Cl)ccc1Cl` (stereo not drawn): the inhibition was 40%.

As for `COc1cccc(OCCOc2c(Cl)cc(/C=C3/SC(=S)NC3=O)cc2OC)c1`, the inhibition is 23%.

Consider `Cc1ccc(P(=O)(c2ccc(C)cc2)C(C)(C)O)cc1`, for which the inhibition is 0%.

On to `O=C(Nc1ccc2oc(-c3ccc(Cl)c(Cl)c3)nc2c1)c1ccc(F)cc1`, for which the inhibition was 60% (active).

Consider `COc1ccc(CC(=O)Nc2ccc(Br)c(C)c2)cc1OC`, for which the inhibition is 12%.
